An excerpt weighted towards active compounds, which were near 2% of everything screened.
PME-1 Maybridge: PME-1 (human) inhibition, Maybridge primary screen; recombinant PME-1, FP-Rh probe fluorescence polarization; inhibition, % at 9 µM; 0.5% of 16,000 active; AID 2291; in the data active = inhibition above about 30%
Nox1 inh: inhibitors of human NADPH oxidase 1 (Nox1). HT29 cells, luminol chemiluminescence ROS. 0.81% of 16,000 active. Q9Y5S8. AID 1792. inhibition, % at 6.7 µM
luminol inh ctr: counter-screen for Nox1 inhibitors: inhibitors of luminol chemiluminescence; HRP/luminol/H2O2 chemiluminescence counterscreen; AID 1823; 0.4% of 16,000 active; inhibition, % at 6.7 µM; also: reference of the scale not given here
KOR antag MB: OPRK1 (human) antagonism, Maybridge screen; OPRK1 cells, antagonist mode, fluorescence readout; inhibition, % at 9 µM; 0.4% of 16,000 active; in the data active = inhibition above about 50%
Target sequence (P41145 whole entry, looked up): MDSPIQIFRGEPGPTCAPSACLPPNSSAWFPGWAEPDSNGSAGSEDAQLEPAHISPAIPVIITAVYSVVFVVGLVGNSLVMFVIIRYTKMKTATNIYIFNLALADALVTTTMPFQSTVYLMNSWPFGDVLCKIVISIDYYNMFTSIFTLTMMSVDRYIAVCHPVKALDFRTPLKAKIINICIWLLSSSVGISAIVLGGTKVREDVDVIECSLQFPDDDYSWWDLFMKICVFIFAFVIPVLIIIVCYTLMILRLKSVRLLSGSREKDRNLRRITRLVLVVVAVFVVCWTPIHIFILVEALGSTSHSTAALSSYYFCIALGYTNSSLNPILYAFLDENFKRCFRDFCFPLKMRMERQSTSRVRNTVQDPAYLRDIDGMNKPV
* = called active by the depositor. Rule as the data show it, unless noted: active = inhibition above about 75%; inactive = the rest.

SMILES | PME-1 Maybridge | Nox1 inh | luminol inh ctr | KOR antag MB
COc1cc(C(=O)Oc2ccc(Cl)cc2Cl)cc(OC)c1OC | 0 | -3 | -9 | 9
CN(C)c1ccc(NC(=O)Nc2cccs2)cc1 | -5 | 92* | -2 | 21
CSc1cccc(N/C(=N\S(=O)(=O)c2ccccc2)SCC(=O)O)c1 | 6 | 19 | 8 | -11
CS(=O)(=NS(=O)(=O)c1ccc(Cl)cc1)c1ccccc1 (stereo unspecified) | 41* | 2 | 12 | 8
CCCCCC(=O)c1cc(C)c(C)cc1NC(C)=O | -1 | 8 | -6 | -11
COC(=O)CSC(=S)N(C)C | 5 | -52 | 0 | 0
S=c1nc[nH]c2[nH]ncc12 | 1 | 13 | 80* | 0
O=S(=O)(O)c1cc(S(=O)(=O)O)c2cc(O)ccc2c1 | 8 | 4 | 24 | 2
COc1cccc(C(=O)CSc2nsc(SCC(=O)c3cccc(OC)c3)c2C#N)c1 | 0 | 88* | 0 | 6
Cc1ccc(-n2cc(-c3cccs3)nc2SCc2n[nH]c(=S)n2Cc2ccccc2)cc1 | 1 | 20 | -3 | -12
CCN(CC)c1ccc(NS(=O)(=O)c2ccc(F)cc2)cc1 | -1 | 102* | 23 | -12
CCOC(=O)c1sc2nc(SCc3ccccc3)nc(-c3ccccc3)c2c1N | -6 | -32 | -2 | -17
O=C(NC1CCN(C(=O)c2cc(-c3ccc(Cl)cc3)oc2C(F)(F)F)CC1)c1ccccc1 | 7 | 22 | -6 | -14
c1ccc2c(c1)Nc1nc3ccccc3nc1N2 | 1 | 85* | -1 | 3
CC(C)(C)S(=O)(=O)/C(C#N)=C/N1CCCCC1 | 0 | -48 | 2 | 2
CSc1cccc(NC(=S)NCCCO)c1 | -7 | -77 | -17 | -17
Nc1c(C(=O)c2ccccc2)sc2nsc(SCCN3CCCC3)c12 | -5 | 3 | 10 | 76*
C=CCNC(=S)NNC(=O)CSc1ccccc1[N+](=O)[O-] | -2 | -19 | 3 | -25
O=C1NC(=S)N/C1=C\c1ccccc1Cl | 5 | 19 | 75* | 35
CCn1c(-c2cccs2)n[nH]c1=S | -3 | 47 | 100* | 7
FC(F)(F)c1ccc(-c2n[nH]c(=S)n2Cc2ccco2)cc1 | 2 | -21 | 0 | -10
CCOC(=O)c1nsc(/C(C)=N/Nc2ccccc2)c1N | 7 | 98* | 0 | 26
O=[N+]([O-])/C=C/c1c2ccccc2cc2ccccc12 | -4 | -46 | 0 | 72*
Cc1ccc(S(=O)(=O)NC(=O)Oc2ccc(-c3csnn3)cc2)cc1 | 0 | -132 | 103* | 1
O=C1c2ccccc2C(=O)c2c(O)ccc(O)c21 | 40* | 54 | 8 | 7
SMILES | PME-1 Maybridge | Nox1 inh | luminol inh ctr | KOR antag MB
CCOC(=O)c1sc(Nc2ccccc2)c(-c2nc3ccccc3[nH]2)c1N | 31* | 18 | -3 | -10
S=c1[nH]nc(-c2ccncc2)n1Cc1ccccc1 | -1 | -9 | 1 | 3
COc1cccc(Cc2n[nH]c(=S)n2Cc2ccco2)c1 | 8 | -10 | 99* | 5
O=C1C=CC(=O)N1c1cc(C(F)(F)F)ccc1Cl | 0 | 12 | -6 | 7
O=[N+]([O-])c1ccc2nc3c(O)c4ccccc4c(O)c3nc2c1 | 38* | 24 | 3 | 18
CN(C)Nc1ccc([N+](=O)[O-])c(NN(C)C)c1C#N | 2 | 81* | 63 | -21
Cc1csc2ncnc(NNS(=O)(=O)c3cc(C(F)(F)F)cc(C(F)(F)F)c3)c12 | -6 | 102* | 3 | -18
C=CCn1c(-c2ccccc2)n[nH]c1=S | 2 | 24 | 97* | 0
Cn1nc(-c2ccccc2)c(O)c(N=Nc2ccccc2)c1=O | 5 | 97* | -3 | -3
Cc1cccc2c(O)c(N=Nc3ccccc3)c(=O)oc12 | 19 | -30 | -3 | 12
c1csc(-c2cc(N3CCOCC3)c3ccccc3n2)c1 | 8 | 30 | -5 | 12
CS(=O)(=NS(=O)(=O)c1ccc(Cl)cc1)c1ccsc1 (stereo unspecified) | 0 | -16 | 1 | 2
CCN(CC)c1ccc(N=C2C=CC(=O)c3ccccc32)c(C)c1 | 10 | 99* | -49 | -6
N#Cc1c(NCc2cccs2)ccc([N+](=O)[O-])c1NCc1cccs1 | 5 | -33 | 2 | -20
Cc1ccc(NCN2C(=O)c3ccc([N+](=O)[O-])cc3C2=O)cc1 | 7 | 77* | -46 | 13
O=c1c(Cl)c(N2CCOCC2)cnn1-c1cnc2ccccc2n1 | -2 | -15 | 3 | -8
C=CCn1c(CSc2ccccc2[N+](=O)[O-])n[nH]c1=S | -5 | 0 | 80* | -6
CC(=O)N(c1ccc(NS(=O)(=O)c2cccs2)cn1)S(=O)(=O)c1cccs1 | 6 | -9 | -5 | 6
O=C1CSc2ccc(C(F)(F)F)cc2N1Cc1c(Cl)cccc1Cl | 37* | 14 | -2 | 13
N#CCCN(C(=O)c1ccc(Sc2ccccc2)c([N+](=O)[O-])c1)C1CCCCC1 | 13 | 4 | 0 | 8
COc1cccc(Cc2n[nH]c(=S)n2-c2ccc(Cl)cc2)c1 | 4 | 23 | 99* | 5
CCOC(=O)c1ncoc1-c1ccco1 | 3 | -40 | -4 | 10
O=[N+]([O-])/C=C/c1c(-c2ccc3ccccc3c2)[nH]c2ccccc12 | -5 | -55 | 3 | -2
Cc1nnsc1C(=O)NNc1cc(Cl)ccc1Cl | 5 | 76* | 25 | -15
O=C(NCCSCc1cccc(C(F)(F)F)c1)Nc1cccc(C(F)(F)F)c1 | 12 | 30 | -8 | -9
SMILES | PME-1 Maybridge | Nox1 inh | luminol inh ctr | KOR antag MB
CCCN(CCC)S(=O)(=O)c1ccc(C(=O)N/N=C/c2ccc(NC(C)=O)cc2)cc1 | -1 | -65 | 1 | -2
COc1cc(C(=O)Oc2c(Cl)cc(Cl)cc2/C=N/NC(N)=S)cc(OC)c1OC | 34* | -48 | 2 | 8
c1ccc2c(c1)Nc1nc3ccccc3nc1O2 | -2 | -45 | 2 | -1
CC(=O)CSc1nsc(SCC(C)=O)c1C#N | 1 | 0 | 34 | -6
CCN(CC)c1ccc(N=Nc2ccc(N(C)C)cc2)c(NC(N)=O)c1 | -7 | 20 | 0 | -11
CSc1cccc(NC(=S)NCc2ccc(C#N)cc2)c1 | 61* | 14 | -4 | -6
CCOC(CNC(=S)NC12CC3CC(CC(C3)C1)C2)OCC | 5 | 10 | 0 | -8
Cc1ccc(C)c2c1C(=O)c1ccccc1C2=O | 4 | -4 | -1 | -10
O=C1c2ccc3ccccc3c2-c2cccc3cccc1c23 | 40* | -22 | 1 | 15
Cc1cc(C)nc(NCN2C(=O)c3ccccc3C2=O)c1 | 4 | -2 | -7 | -9
O=C(Nc1ccc2ccccc2n1)Nc1cccs1 | 0 | -6 | -1 | 8
O=C(Nc1ccccc1)Nc1nc(=S)ss1 | 1 | -23 | 1 | 8
Cc1cc(C(=O)NNc2cc(Cl)ccc2Cl)no1 | 11 | 81* | 10 | 13
CSc1cccc(N/C(=N\S(=O)(=O)c2ccccc2)NN)c1 | 43* | -50 | 8 | -7
O=C(O)C(F)(F)C(F)(F)C(=O)NCc1cccc(Cl)c1 | 3 | 3 | -8 | 50*
Cc1noc(C)c1C(=O)NNc1cc(Cl)ccc1Cl | -1 | 47 | 12 | -8
Cc1ccc(-n2cc(-c3cccs3)[nH]c2=S)cc1 | 10 | 9 | -7 | 11
COc1ccc(-n2c(-c3cccs3)n[nH]c2=S)cc1 | -1 | 12 | 98* | 5

High-throughput results from PubChem BioAssay.
